Bioassay records deposited in PubChem BioAssay by National Center for Advancing Translational Sciences (NCATS).
Most compounds without a hit are left out; they make up all but 10% or so of the library.
BAZ2B block = inhibitors of human BAZ2B bromodomain. Potency, µM (top dose mostly 114 µM), for inactives: at the top dose activity change, negative = inhibition, most hits filed as inhibitors. AID 504333. AlphaScreen BAZ2B-H3K14Ac peptide displacement. Q9UIF8. 4.4% of 360,000 active; further: potency means the concentration at half of the fitted maximal effect; on the % scale 0 is the no-effect control and ±100 the full control effect; nearly all actives have a fitted effect of over 60% in size
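In this displacement format the biotinylated H3(5-23) peptide acetylated at Lys14 serves as ligand at 50 nM, with BAZ2B at 50 nM in PBS pH 7.4 containing 0.01% Tween-20. Donor and acceptor beads are 10 ug/mL final.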
CtBP-E1A inh = blocks the CtBP interaction with E1A; AlphaScreen GST-E1A/His-CtBP binding, 1536-well; stronger effect = lower value; activity change, % (no concentration beside the values); 0.49% of 340,000 active; AID 651724; in the data active means activity change below about -65%; inconclusive means mostly about -30% to -63%; further: on the % scale 0 is the no-effect control and ±100 the full control effect
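Steps: dispense buffer (Tris pH 8.0, NaCl 300 mM, TCEP 1 mM, BSA, Tween 20); add 5X protein mix (GST-E1A, His-CtBP, 125 nM each); pin 23 nL compound; 2 h at 37 °C, dark; add 5X beads (50 ug/mL); 1 h; read.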
HP1b chromo inh = HP1-beta chromodomain-methylated histone interaction inhibition. P83916. AlphaScreen HP1-beta / biotin-H3K9me3 peptide binding. Potency, µM (top dose mostly 114 µM), inactives show at the top dose activity change, negative = inhibition, actives largely listed as inhibitors. 0.56% of 390,000 active. AID 540317; further: potency means the concentration at half of the fitted maximal effect; nearly all actives have a fitted effect of over 70% in size
Target sequence (P83916 whole entry, looked up): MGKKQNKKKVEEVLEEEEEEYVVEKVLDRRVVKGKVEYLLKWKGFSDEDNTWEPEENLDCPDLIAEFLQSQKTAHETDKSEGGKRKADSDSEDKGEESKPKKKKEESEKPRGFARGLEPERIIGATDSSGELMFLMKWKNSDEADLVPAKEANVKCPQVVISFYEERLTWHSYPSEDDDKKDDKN
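AlphaScreen: HP1-beta (50 nM) preformed 30 min with biotin-H3(1-18)K9me3 peptide (50 nM) in PBS pH 7.4, 0.01% Tween-20. Compound added for 30 min at RT, then streptavidin donor/nickel chelate acceptor beads (10 ug/mL) for 30 min.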
JMJD2A Tudor = blocks the human JMJD2A Tudor domain; AlphaScreen JMJD2A-Tudor / H3K4me3 peptide binding; O75164; 4.4% of 390,000 active; Potency, µM (series often up to 114 µM), without a hit: at the highest dose activity change, negative = inhibition, actives largely listed as inhibitors; further: potency means the concentration at half of the fitted maximal effect; on the % scale 0 is the no-effect control and ±100 the full control effect; nearly all actives have a fitted effect of over 50% in size
Six1-Eya2 blk = Six1/Eya2 interaction inhibition. Q15475+O00167. AlphaScreen GST-Six1/His-Eya2 binding, biochemical; stronger effect = lower value. activity change, % (no concentration beside the values). 0.56% of 360,000 active. AID 651725; in the data active means activity change below about -65%; inconclusive means mostly about -30% to -63%; further: on the % scale 0 is the no-effect control and ±100 the full control effect
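Compounds are tested against tagged Six1 and Eya2 proteins bridged by glutathione donor and nickel acceptor beads; after a one-hour incubation at 37 °C without light, AlphaScreen emission is recorded.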
G9a inh = G9a (human) methyltransferase inhibition | Q96KQ7 | G9a H3K9 monomethylation, AlphaScreen, 2 h | Potency, µM (titrated, usually from 102 µM), for the others: top-dose activity, negative = inhibition, actives largely listed as inhibitors | 8.8% of 350,000 active | AID 504332; further: potency means the concentration at half of the fitted maximal effect; on the % scale 0 is the no-effect control and ±100 the full control effect; nearly all actives have a fitted effect of over 75% in size
Target sequence (Q96KQ7 913-1193 limits assumed): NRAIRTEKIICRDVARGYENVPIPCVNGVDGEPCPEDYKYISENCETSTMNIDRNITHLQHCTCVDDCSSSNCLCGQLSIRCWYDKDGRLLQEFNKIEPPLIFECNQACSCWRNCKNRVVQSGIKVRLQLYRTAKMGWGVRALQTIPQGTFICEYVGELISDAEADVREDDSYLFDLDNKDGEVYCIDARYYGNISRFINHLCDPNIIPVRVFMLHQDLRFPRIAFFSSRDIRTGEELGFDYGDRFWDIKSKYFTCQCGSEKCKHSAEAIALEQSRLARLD
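Chemiluminescent proximity detection of H3K9 monomethylation, read after 10 min bead incubation in the dark. Reaction: 20 nM G9a, 500 nM biotin-H3K9 peptide, 20 uM SAM cofactor, 2 h, room temperature, following 15 min enzyme-compound preincubation.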
An asterisk follows results filed as active; ? = inconclusive; / = not tested or not shown; ! = a repeat was not active; [ ] = remark or other dose. Unless noted, the call rests on the fitted dose curve; in most records, active means well fitted inhibition curve with a large enough effect; inconclusive means small, poorly fitted or top-dose-only effect; inactive means no such curve, though single readings can be large or run the other way.

SMILES | BAZ2B block | CtBP-E1A inh | HP1b chromo inh | JMJD2A Tudor | Six1-Eya2 blk | G9a inh
CCOc1ccc(NC(=O)Cn2ccn(-c3ccc(F)c(F)c3)c(=O)c2=O)cc1 | -15% | / | 16% | -15% | / | 3%[59 µM]
COc1cccc(-n2cc(C(=O)OCc3ccc(F)c(F)c3)c3ccccc3c2=O)c1 | 14% | / | 33%[57 µM] | -9% | / | 6%[59 µM]
O=C(N/N=C\c1ccc(Cl)cc1)c1sccc1-n1cccc1 | 3% | -1 | 26% | -12% | -11 | -13%
COCCN(C(=O)CSc1nn(-c2ccc(F)cc2)c(=S)s1)c1c(N)n(CC(C)C)c(=O)[nH]c1=O | 9% | -6 | 21% | -12% | 5 | 8.9µM*
CCCCN1CCC2C=CCC(C(=O)O)C2C1=O (stereo not drawn) | / | / | 28% | -21% | / | /
O=C(N=Nc1c(O)n(Cc2ccccc2)c2ccccc12)c1ccncc1 | 35µM* | 6 | 13% | -26% | 0 | /
CCN1C(C(=O)c2ccccc2)=C(OC(=O)COc2ccccc2)c2ccccc2S1(=O)=O | ? | / | 2% | 35µM* | / | 13µM*
O=C1C(Cl)=C(NCCN2CCCCC2)C(=O)c2ccccc21 | ? | -28 | -25% | ? | ? | 50µM*
O=C1c2ccccc2C(=O)N1c1cccc2cnccc12 | / | / | / | -4% | / | /
CCOc1cc(-c2nnc(SCC(=O)Nc3ccc(F)c(F)c3)nc2-c2ccc(OC)c(OCC)c2)ccc1OC | ? | / | 23% | -16% | / | 13µM*
CCNC(=S)NN=C1CCC(C(C)(C)C)CC1 (stereo not drawn) | 79µM* | 5 | -8% | -29% | -4 | ?
Cc1cccc(C)c1-n1c(=O)n(Cc2ccccc2)c(=O)c2[nH]cnc21 | 2% | 7 | 19% | -8% | -1 | -2%
CC(=O)NS(=O)(=O)c1ccc2c(c1)C(=O)c1cc(S(=O)(=O)NC(C)=O)ccc1-2 | -10% | / | 2% | -5% | -5 | 9%[0.501 µM]
CCOC(=O)CC(=O)CSc1nc2c(cc1C#N)CCCCC2 | 4% | -1 | 74% | 50µM* | -1 | 7.9µM*
CC(C)(C)N(NS(=O)(=O)c1ccc(F)cc1)c1ccccc1 | 7% | 7 | 27% | ? | 12 | 8.9µM*
Cc1ccc(C(=O)CSc2cc(C)[nH]c(=O)n2)cc1 | 45µM* | / | -4% | ? | -6 | -9%[0.501 µM]
CCOC(=O)c1ccc(NS(=O)(=O)c2cc(Br)cc3c2N(C(C)=O)C(C)C3)cc1 (stereo not drawn) | -9% | / | 21% | -16% | / | 3%[59 µM]
CC(C)CC(=O)Nc1nnc(S(=O)(=O)N(C)Cc2ccc(Cl)cc2)s1 | -10% | / | 42% | 9% | / | 5%[59 µM]
Cc1ccc(CN2CCN(/N=C/c3ccccc3)CC2)cc1 | ? | -4 | ? | ? | -8 | ?
O=C(Cc1ccccc1)Nc1cccc(N2C(=O)C=CC2=O)c1 | ? | -6 | ? | 20µM* | -29 | 0.35µM*
CCOc1ccc(OCC(=O)c2c(O)c3ccccc3oc2=O)cc1 | 50µM* | -10 | ? | 11µM* | 6 | 3.2µM*
Cc1cccc(C)c1OCCn1c(C2CC(=O)N(Cc3ccc(F)cc3)C2)nc2ccccc21 (stereo not drawn) | ? | / | 19% | ? | / | -39%[59 µM]
Cc1cccc(-n2nc3c(c2NC(=O)c2ccco2)CSC3)c1C | -6% | 1 | -26% | 50µM* | -10 | 40µM*
Cc1ccc2nc(SCc3nc4ccccc4c(=O)[nH]3)[nH]c2c1 | -17% | 2 | 2% | ? | 0 | 40µM*
O=C(CCc1ccccc1)Nc1cccnc1 | -8% | 9 | 31% | -10% | 7 | 18%
SMILES | BAZ2B block | CtBP-E1A inh | HP1b chromo inh | JMJD2A Tudor | Six1-Eya2 blk | G9a inh
CCc1ccc(C2N3CC4(C)CN2CC(c2ccccc2)(C3)C4=O)cc1 (stereo not drawn) | -8% | / | 45% | -17% | / | 3%[59 µM]
COc1ccc(-c2c3c(=O)n(C)c(=O)n(C)c3cn2-c2cccc(N)c2)cc1 | ? | / | ? | ? | / | 11µM*
Cc1ccc(OC2=NS(=O)(=O)c3ccccc32)cc1 | ? | -4 | 39% | ? | 7 | ?
Cc1ccc(-n2nnnc2SCC(=O)Nc2ccc(N3CCN(C)CC3)cc2)c(C)c1 | ? | / | 55% | 7% | -19 | 50µM*
O=C(c1cccc([N+](=O)[O-])c1)c1ccccn1 | -2% | / | 17% | -6% | 1 | /
CC(C)(C)NC(=O)C(=O)NNC(=O)c1ccccc1Br | ? | 9 | 24% | -20% | 13 | 22µM*
COc1ccc(NC(=O)Cn2c(SCc3c(F)cccc3Cl)nc3ccncc32)cc1OC | 2% | / | 13% | ? | / | ?
COc1ccc(N2CCN(C(=O)C(=O)c3cn(CC(=O)N4CCCCCC4)c4ccccc34)CC2)cc1 | ? | -4 | ? | ? | -17 | 71µM*
Cc1ccc(S(=O)(=O)Nn2c(C)ccc2C)cc1 | ? | 0 | 0% | 50µM* | -3 | -10%[2.33 µM]
Cc1cccn2c(=O)c(C(=O)NCc3ccc(F)cc3)c(O)nc12 | 3% | / | 45% | -13% | / | 9%[59 µM]
CCOc1ccc(S(=O)(=O)N(CC(=O)Nc2ccc3c(c2)OCO3)c2ccccc2)cc1 | 1% | / | 25% | 3% | / | 4%[59 µM]
Cc1ccc(-c2n[nH]c3c2C(c2ccc(C(C)(C)C)cc2)NC3=O)cc1 (stereo not drawn) | / | / | 24% | -15% | / | -6%[59 µM]
O=C(CN1CCN(S(=O)(=O)c2ccc(Br)cc2)CC1)c1ccc(O)c(O)c1 | ? | / | 37% | 7% | -8 | 10µM*
O=C(Nc1ccc([N+](=O)[O-])cc1Cl)c1ccccc1O | / | / | 2% | ? | / | /
CCOC(=O)C1CCN(c2c(C(=O)c3ccc(C)cc3)cnc3ccc(F)cc23)CC1 | -24% | / | 9% | -33% | / | -24%[59 µM]
CC(C)CCOc1ccc(Cn2c(=O)oc3ccccc32)cc1 | 4% | / | 33% | 10% | / | 15%[59 µM]
CCN(CCCNC(=O)c1[nH]c(C)c(C(C)=O)c1C)c1cccc(C)c1 | 50µM* | -18 | ? | 79µM* | -17 | ?
COc1ccc(N2CCN(C(=O)Cn3nc(Cc4cccnc4)c4ccccc4c3=O)CC2)cc1 | ? | / | 16% | -24% | / | ?
CCCCN1C[C@H](C)[C@@H](CC(=O)Nc2ccccc2)C1=O | / | 0 | / | / | 3 | /
